Holding throughout (test): DAPPL (digital affinity profiling via proximity ligation, sequencing); 10 mM Tris-HCl pH 7.5, 50 mM NaCl, 1 mM DTT, 4% glycerol, room temperature, 30 min; GST-TFs on glutathione beads, 16-mer random dsDNA library, 0.1% formaldehyde crosslink after washing; high values mean tight binding
One assay has as its target T1, FEV (Homo sapiens, UniProt Q99581 1-238).
T1 sequence: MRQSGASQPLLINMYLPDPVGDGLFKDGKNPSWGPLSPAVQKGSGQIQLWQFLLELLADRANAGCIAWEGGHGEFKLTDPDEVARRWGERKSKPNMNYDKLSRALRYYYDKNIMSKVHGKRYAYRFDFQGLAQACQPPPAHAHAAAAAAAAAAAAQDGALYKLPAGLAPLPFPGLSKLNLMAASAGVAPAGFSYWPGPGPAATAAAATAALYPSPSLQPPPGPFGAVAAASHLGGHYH
Particulars: protein: recombinant; tags: N-terminal GST; dsDNA, one strand shown. The method in brief:
(§1)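 Binding signal is each hexamer's read frequency for a factor divided by its frequency in the tag-only sample. The factors were GST-fused human transcription factors from yeast, captured on glutathione beads, DNA-barcoded and pooled with that sample. Pools were incubated with 200 nmole of a random double-stranded 16-mer DNA library in Tris/NaCl/DTT/glycerol buffer at room temperature for 30 min, then washed, crosslinked with 0.1% formaldehyde, proximity-ligated with BsaI/T4 ligase (1 h, 37 °C), PCR-amplified and sequenced on an Illumina NextSeq500.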

A further assay concerns the target ETV5 (Homo sapiens, UniProt P41161 1-510). Particulars: protein: recombinant; tags: N-terminal GST; dsDNA, one strand shown. The method in brief:
as §1

Another assay deals with HSF1 (Homo sapiens, UniProt Q00613 1-529). The conditions noted are these: protein: recombinant; tags: N-terminal GST; chain copies: 3; dsDNA, one strand shown. The method in brief:
as §1

The target in another assay is T2, SPIC (Homo sapiens, UniProt Q8N5J4 1-248).
T2 sequence: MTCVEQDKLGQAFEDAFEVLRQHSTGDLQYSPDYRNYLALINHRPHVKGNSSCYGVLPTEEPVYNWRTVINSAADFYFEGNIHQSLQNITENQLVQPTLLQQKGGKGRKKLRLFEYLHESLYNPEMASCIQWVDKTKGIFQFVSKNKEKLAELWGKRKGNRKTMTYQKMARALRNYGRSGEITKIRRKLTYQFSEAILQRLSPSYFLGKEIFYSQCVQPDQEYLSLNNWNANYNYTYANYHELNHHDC
The conditions noted are these: protein: recombinant; tags: N-terminal GST; dsDNA, one strand shown. A digest of the protocol: as §1

In the next assay the target is ELF4 (Homo sapiens, UniProt Q99607 1-663). The conditions noted are these: protein: recombinant; tags: N-terminal GST; dsDNA, one strand shown. A digest of the protocol: as §1
ELF4, sequence (Q99607 whole entry): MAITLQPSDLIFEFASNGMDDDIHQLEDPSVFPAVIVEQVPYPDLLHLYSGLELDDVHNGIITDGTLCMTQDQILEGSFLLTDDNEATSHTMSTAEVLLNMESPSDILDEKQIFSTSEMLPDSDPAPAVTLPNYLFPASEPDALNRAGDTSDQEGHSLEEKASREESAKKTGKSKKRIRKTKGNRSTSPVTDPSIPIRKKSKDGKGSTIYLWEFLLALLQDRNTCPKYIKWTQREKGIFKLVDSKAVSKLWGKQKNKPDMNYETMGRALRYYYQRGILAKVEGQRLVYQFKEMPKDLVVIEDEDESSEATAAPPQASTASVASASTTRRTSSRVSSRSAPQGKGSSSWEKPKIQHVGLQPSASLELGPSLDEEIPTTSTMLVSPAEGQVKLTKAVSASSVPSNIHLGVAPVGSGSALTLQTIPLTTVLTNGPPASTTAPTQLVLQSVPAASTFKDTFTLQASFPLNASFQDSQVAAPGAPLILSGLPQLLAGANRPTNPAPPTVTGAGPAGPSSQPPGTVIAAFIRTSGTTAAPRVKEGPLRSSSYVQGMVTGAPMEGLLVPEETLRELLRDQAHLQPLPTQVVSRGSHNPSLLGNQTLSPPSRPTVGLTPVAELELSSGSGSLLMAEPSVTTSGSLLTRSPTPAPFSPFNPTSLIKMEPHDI
The next assay deals with T3, ELK4 (Homo sapiens, UniProt P28324-2 1-405).
T3 sequence: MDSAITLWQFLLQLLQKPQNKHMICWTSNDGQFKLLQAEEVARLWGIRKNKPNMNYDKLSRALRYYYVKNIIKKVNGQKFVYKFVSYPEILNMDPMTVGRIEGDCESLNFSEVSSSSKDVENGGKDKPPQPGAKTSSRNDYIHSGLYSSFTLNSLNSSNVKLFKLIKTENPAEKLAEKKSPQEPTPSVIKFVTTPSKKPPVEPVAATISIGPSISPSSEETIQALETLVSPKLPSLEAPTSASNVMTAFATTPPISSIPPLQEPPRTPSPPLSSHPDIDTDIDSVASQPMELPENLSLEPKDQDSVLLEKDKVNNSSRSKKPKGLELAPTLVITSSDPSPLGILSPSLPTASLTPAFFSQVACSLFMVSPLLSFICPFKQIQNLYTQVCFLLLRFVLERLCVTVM
Particulars: protein: recombinant; tags: N-terminal GST; dsDNA, one strand shown. The method in brief:
as §1

Another assay deals with T4, ETV2 (Homo sapiens, UniProt O00321 1-342).
T4 sequence: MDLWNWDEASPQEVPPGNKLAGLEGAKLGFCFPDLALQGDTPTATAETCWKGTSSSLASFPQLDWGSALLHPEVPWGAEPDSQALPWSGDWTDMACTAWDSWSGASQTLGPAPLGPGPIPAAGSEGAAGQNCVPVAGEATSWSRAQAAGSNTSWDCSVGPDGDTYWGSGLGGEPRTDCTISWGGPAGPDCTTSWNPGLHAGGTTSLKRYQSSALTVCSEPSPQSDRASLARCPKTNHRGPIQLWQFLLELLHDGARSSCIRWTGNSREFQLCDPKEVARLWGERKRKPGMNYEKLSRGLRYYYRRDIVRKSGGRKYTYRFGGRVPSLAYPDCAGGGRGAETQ
The conditions noted are these: protein: recombinant; tags: N-terminal GST; dsDNA, one strand shown. The method in brief: as §1

A further assay concerns the target T5, ELF3 (Homo sapiens, UniProt P78545 1-371).
T5 sequence: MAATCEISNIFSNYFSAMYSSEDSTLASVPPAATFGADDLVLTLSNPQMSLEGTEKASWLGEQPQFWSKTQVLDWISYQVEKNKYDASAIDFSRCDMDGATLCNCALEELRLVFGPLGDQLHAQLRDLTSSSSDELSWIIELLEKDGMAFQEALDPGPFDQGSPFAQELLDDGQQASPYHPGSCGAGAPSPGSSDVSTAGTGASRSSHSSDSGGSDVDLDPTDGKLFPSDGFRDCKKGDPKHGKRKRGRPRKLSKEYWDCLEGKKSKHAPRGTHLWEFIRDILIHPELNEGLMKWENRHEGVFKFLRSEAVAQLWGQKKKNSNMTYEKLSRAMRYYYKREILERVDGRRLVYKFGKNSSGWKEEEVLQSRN
Particulars: protein: recombinant; tags: N-terminal GST; dsDNA, one strand shown. The method in brief: as §1

The target of the next assay is CRX (Homo sapiens, UniProt O43186 1-299). Particulars: protein: recombinant; tags: N-terminal GST; dsDNA, one strand shown. A digest of the protocol:
as §1

For a further assay, the target named is ETV1 (Homo sapiens, UniProt P50549 1-477). Particulars: protein: recombinant; tags: N-terminal GST; dsDNA, one strand shown. A digest of the protocol: as §1
ETV1, sequence (P50549 whole entry): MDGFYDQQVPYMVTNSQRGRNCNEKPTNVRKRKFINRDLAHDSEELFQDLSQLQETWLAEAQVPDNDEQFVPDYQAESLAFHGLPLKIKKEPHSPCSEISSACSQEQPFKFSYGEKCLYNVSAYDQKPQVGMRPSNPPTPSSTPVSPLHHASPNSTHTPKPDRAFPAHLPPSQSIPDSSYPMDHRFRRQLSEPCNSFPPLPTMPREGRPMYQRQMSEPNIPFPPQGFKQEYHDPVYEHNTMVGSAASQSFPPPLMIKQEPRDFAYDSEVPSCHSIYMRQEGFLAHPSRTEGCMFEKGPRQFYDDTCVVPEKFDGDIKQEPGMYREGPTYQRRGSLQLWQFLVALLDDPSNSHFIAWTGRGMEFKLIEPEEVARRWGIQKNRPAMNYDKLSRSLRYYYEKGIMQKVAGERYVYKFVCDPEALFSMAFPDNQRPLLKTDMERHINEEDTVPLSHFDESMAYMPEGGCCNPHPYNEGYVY
Another assay addresses T6, ERF (Homo sapiens, UniProt P50548 1-548).
T6 sequence: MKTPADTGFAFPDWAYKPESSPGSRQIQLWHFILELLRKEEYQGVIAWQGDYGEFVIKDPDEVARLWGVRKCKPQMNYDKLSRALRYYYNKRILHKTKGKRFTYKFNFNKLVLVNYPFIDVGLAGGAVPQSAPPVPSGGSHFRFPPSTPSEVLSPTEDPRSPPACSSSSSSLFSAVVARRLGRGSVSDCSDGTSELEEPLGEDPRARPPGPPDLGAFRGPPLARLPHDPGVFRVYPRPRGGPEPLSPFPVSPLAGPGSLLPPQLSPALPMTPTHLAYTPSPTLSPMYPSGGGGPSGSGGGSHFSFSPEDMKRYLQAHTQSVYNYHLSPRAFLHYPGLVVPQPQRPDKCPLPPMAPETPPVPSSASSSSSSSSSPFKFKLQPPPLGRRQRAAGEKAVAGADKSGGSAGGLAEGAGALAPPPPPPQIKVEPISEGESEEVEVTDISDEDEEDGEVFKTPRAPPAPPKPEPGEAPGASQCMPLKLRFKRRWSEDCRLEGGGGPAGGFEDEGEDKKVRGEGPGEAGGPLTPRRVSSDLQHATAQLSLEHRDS
Particulars: protein: recombinant; tags: N-terminal GST; dsDNA, one strand shown. A digest of the protocol:
as §1

The target of a further assay is T7, ETV3L (Homo sapiens, UniProt Q6ZN32 1-361).
T7 sequence: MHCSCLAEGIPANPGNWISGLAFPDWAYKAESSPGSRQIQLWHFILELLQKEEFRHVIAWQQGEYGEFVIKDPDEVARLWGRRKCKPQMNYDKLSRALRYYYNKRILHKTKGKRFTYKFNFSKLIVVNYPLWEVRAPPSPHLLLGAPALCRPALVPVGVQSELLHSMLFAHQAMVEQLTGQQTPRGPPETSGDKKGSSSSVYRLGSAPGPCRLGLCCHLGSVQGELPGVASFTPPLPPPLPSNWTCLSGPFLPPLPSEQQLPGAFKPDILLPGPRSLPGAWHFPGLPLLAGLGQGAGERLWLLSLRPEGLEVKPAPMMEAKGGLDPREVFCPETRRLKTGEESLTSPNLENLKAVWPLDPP
The conditions noted are these: protein: recombinant; tags: N-terminal GST; dsDNA, one strand shown. A digest of the protocol:
as §1

In a further assay the target is T8, ETS2 (Homo sapiens, UniProt P15036 1-469).
T8 sequence: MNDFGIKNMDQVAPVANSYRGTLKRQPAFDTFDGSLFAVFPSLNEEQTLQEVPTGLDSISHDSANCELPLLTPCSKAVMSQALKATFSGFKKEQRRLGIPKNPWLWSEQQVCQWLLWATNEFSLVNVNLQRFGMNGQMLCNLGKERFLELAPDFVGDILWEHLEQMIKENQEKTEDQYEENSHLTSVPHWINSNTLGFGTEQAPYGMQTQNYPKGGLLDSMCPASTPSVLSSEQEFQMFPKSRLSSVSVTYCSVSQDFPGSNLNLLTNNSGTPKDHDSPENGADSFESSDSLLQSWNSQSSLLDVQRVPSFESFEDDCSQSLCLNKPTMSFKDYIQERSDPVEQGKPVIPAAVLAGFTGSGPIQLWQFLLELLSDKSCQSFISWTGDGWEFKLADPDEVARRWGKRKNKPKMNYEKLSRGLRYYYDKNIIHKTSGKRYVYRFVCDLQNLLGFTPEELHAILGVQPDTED
Particulars: protein: recombinant; tags: N-terminal GST; dsDNA, one strand shown. A digest of the protocol: as §1

For another assay, the target named is T9, SPDEF (Homo sapiens, UniProt O95238 1-335).
T9 sequence: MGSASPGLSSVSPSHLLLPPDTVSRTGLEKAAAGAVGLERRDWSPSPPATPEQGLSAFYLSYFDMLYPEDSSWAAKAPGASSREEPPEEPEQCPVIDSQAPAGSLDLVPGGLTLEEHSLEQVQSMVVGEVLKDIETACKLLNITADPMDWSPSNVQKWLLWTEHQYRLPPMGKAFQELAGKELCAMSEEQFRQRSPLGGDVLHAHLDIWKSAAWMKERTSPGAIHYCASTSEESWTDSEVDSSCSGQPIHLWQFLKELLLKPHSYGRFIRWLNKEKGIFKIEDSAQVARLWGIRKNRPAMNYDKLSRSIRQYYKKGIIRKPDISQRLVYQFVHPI
The conditions noted are these: protein: recombinant; tags: N-terminal GST; dsDNA, one strand shown. The method in brief: as §1

A further assay concerns the target T10, ETV7 (Homo sapiens, UniProt Q9Y603 1-341).
T10 sequence: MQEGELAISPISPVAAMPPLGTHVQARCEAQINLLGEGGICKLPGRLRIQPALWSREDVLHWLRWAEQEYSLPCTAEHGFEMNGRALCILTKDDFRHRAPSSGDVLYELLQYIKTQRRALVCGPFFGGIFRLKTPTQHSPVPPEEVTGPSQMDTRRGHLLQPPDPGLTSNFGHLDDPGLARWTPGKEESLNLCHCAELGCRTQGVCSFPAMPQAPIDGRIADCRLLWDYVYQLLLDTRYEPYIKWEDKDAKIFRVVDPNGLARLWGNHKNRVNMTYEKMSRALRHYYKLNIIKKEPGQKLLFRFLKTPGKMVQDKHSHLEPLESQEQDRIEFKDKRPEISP
The conditions noted are these: protein: recombinant; tags: N-terminal GST; dsDNA, one strand shown. The method in brief: as §1

The next assay concerns the target T11, ELF5 (Homo sapiens, UniProt Q9UKW6-2 1-255).
T11 sequence: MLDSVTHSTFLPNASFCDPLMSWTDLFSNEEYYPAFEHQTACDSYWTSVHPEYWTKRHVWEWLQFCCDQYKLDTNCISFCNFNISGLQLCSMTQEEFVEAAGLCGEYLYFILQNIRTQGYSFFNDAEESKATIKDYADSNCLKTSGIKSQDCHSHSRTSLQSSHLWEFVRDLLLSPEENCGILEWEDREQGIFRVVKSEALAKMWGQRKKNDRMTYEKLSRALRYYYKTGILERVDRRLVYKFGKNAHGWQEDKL
Particulars: protein: recombinant; tags: N-terminal GST; dsDNA, one strand shown. The method in brief: as §1

Another assay deals with T12, ETV3 (Homo sapiens, UniProt P41162-2 1-143).
T12 sequence: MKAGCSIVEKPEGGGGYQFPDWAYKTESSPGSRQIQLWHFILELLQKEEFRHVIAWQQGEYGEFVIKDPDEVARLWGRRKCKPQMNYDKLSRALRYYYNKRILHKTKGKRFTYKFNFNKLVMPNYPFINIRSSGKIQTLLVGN
The conditions noted are these: protein: recombinant; tags: N-terminal GST; dsDNA, one strand shown. The method in brief:
as §1

Another assay addresses ETV6 (Homo sapiens, UniProt P41212 1-452). The conditions noted are these: protein: recombinant; tags: N-terminal GST; dsDNA, one strand shown. A digest of the protocol:
as §1

ETV5, sequence (P41161 whole entry): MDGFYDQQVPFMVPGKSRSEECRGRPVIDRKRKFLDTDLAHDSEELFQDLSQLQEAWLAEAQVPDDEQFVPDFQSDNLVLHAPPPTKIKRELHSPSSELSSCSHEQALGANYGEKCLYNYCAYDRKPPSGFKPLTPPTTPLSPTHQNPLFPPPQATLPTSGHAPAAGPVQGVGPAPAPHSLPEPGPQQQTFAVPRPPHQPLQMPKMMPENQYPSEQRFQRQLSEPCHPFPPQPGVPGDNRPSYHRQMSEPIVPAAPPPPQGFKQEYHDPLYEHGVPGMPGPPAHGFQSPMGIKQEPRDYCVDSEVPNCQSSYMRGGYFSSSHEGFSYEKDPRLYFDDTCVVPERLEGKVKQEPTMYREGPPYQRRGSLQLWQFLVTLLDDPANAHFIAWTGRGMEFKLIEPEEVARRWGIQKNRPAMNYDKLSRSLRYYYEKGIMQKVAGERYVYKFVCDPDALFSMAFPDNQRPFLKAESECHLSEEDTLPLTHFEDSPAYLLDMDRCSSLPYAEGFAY
CRX, sequence (O43186 whole entry): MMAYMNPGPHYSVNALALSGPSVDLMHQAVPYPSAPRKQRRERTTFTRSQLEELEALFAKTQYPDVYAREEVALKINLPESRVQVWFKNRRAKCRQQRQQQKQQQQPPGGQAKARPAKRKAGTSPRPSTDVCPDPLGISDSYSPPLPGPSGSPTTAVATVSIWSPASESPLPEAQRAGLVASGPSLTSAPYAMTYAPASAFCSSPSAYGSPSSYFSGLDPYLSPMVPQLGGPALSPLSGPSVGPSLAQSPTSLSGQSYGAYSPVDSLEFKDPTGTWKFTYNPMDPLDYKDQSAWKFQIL
HSF1, sequence (Q00613 whole entry): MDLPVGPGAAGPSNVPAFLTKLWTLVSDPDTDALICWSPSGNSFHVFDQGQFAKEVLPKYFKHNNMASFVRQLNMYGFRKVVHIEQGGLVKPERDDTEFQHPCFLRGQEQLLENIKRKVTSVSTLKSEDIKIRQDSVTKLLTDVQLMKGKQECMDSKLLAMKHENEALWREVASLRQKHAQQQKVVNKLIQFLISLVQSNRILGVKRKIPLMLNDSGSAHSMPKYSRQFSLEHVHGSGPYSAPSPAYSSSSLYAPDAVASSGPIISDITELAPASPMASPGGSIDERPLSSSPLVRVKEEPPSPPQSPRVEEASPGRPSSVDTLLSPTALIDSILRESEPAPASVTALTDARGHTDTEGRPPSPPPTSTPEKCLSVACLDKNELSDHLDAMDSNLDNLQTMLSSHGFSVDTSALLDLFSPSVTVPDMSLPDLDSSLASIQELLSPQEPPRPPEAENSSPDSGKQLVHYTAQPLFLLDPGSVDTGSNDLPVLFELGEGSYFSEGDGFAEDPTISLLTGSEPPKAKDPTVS
ETV6, sequence (P41212 whole entry): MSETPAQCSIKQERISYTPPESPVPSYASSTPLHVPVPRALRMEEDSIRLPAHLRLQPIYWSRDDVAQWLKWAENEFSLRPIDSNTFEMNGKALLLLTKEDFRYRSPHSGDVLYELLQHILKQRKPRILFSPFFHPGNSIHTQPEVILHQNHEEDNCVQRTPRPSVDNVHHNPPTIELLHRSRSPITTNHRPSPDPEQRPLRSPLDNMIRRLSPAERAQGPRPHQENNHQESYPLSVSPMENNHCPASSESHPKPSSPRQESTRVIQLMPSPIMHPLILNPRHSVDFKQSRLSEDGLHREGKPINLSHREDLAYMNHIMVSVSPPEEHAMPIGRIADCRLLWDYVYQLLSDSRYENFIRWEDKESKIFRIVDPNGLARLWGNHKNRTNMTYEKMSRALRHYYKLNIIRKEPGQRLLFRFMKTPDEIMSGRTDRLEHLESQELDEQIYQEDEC

For ACTTTA, the binding signal with FEV is 1.15 fold enrichment (6-mer frequency, TF over GST control); with ETV5, 1.21 fold enrichment (6-mer frequency, TF over GST control); in the assay with HSF1, 1.33 fold enrichment (6-mer frequency, TF over GST control); with SPIC, 1.21 fold enrichment (6-mer frequency, TF over GST control); with ELF4, 1.23 fold enrichment (6-mer frequency, TF over GST control); with ELK4 it was 1.15 fold enrichment (6-mer frequency, TF over GST control). Further, the binding signal was 1.26 fold enrichment (6-mer frequency, TF over GST control) with ETV2; 1.23 fold enrichment (6-mer frequency, TF over GST control) with ELF3; 1.54 fold enrichment (6-mer frequency, TF over GST control) with CRX; 1.21 fold enrichment (6-mer frequency, TF over GST control) with ETV1; 1.12 fold enrichment (6-mer frequency, TF over GST control) in the assay with ERF; 1.26 fold enrichment (6-mer frequency, TF over GST control) in the assay with ETV3L. Also, the binding signal was 1.25 fold enrichment (6-mer frequency, TF over GST control) with ETS2; 1.08 fold enrichment (6-mer frequency, TF over GST control) with SPDEF; 1.29 fold enrichment (6-mer frequency, TF over GST control) with ETV7; 1.15 fold enrichment (6-mer frequency, TF over GST control) with ELF5; 1.19 fold enrichment (6-mer frequency, TF over GST control) with ETV3; 1.18 fold enrichment (6-mer frequency, TF over GST control) in the assay with ETV6.

The values above are taken from PMC7862700, “An all-to-all approach to the identification of sequence-specific readers for epigenetic DNA modifications on cytosine”.
